VACV mCherry inh: inhibitors of vaccinia virus infection (mCherry reporter signal); Potency, µM (doses to about 36.5 µM), hits mostly inhibitors; Vaccinia virus mCherry reporter infection, fluorescence; 0.63% of 310,000 active; calls by dose curve; tested in A549 cells; also: nearly all actives have a fitted effect of over 35% in size
VACV Venus inh: inhibitors of vaccinia virus (Venus reporter). Vaccinia virus Venus reporter expression, fluorescence. Potency, µM (series often up to 36.5 µM), actives largely listed as inhibitors. 0.46% of 330,000 active; calls by dose curve; tested in A549 cells; also: nearly all actives have a fitted effect of over 30% in size
LASV entry inh: blocks Lassa virus binding to or entry into cells; Lassa virus pseudotype entry inhibition, cell reporter; Potency, µM (highest dose often 37.9 µM), most hits filed as inhibitors; 1.2% of 300,000 active; AID 540256; calls by dose curve; tested in HEK293 cells; also: nearly all actives have a fitted effect of over 50% in size
HCMV antiviral: human cytomegalovirus inhibition | HFF cells, HCMV-luciferase reporter, 72 h; active compounds read low | 4.5% of 410,000 active | activity change, negative = inhibition, % at 57.5 µM; in the data active = activity change below about -60%; inconclusive = no clear call, values can overlap the other calls; inactive = above about -39%
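Luciferase read-out from HCMV-luciferase-infected HFFs (MOI 1 PFU/cell) 72 h post infection at 37C; compounds added after 16 h cell attachment; activity normalized between buffer-only basal and Salinomycin (10uM) inhibitor controls.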
Marburg entry inh: Marburg virus entry inhibition. Marburg virus pseudotyped entry inhibition, cell reporter. Potency, µM (highest dose often 37.8 µM), most hits filed as inhibitors. 1.8% of 300,000 active. AID 540276; calls by dose curve; tested in HEK293 cells
FMDV inh: antivirals against foot and mouth disease virus | FMDV antiviral cell-based qHTS | Potency, µM (titrated, usually from 57.9 µM), actives largely listed as inhibitors | 1.2% of 410,000 active | AID 1159524; calls by dose curve; tested in HEK293T cells; also: read-out not given here; nearly all actives have a fitted effect of over 45% in size
Each line names hits and unclear results; the compound was inactive in the other large screens. Shown are actives, neighbours in structure and some others; about 6.5% of the full set was active somewhere.

COC(=O)c1cc2n(n1)CCN(Cc1ccc(F)cc1)C2=O	HCMV antiviral -106 (no result: VACV mCherry inh)
CC(C)(C)c1ccc(C(=O)Nc2onc3c2CCCC3)cc1	LASV entry inh inconclusive, HCMV antiviral -75, Marburg entry inh inconclusive
CC1CCN(C(=O)Cn2cc(SCC(=O)NCc3ccccc3)c3ccccc32)CC1	HCMV antiviral -85 (no result: Marburg entry inh)
O=[N+]([O-])c1ccc(NN=Cc2ccc(O)cc2O)nc1	VACV mCherry inh 1.41µM, VACV Venus inh inconclusive, LASV entry inh inconclusive, HCMV antiviral -97.6, Marburg entry inh inconclusive
CC(NC(=O)CN1C(=O)NC(Cc2ccccc2)(Cc2ccccc2)C1=O)C12CC3CC(CC(C3)C1)C2 (stereo not given)	VACV mCherry inh 10µM, VACV Venus inh inconclusive, LASV entry inh inconclusive, Marburg entry inh inconclusive
CCN(CC)c1ccc(/C=C/c2cc(Cl)nc3ccccc23)cc1	none (no result: LASV entry inh, HCMV antiviral, Marburg entry inh, FMDV inh)
CCN1C(=O)[C@H]2[C@H]3[C@H](O)[C@H](O)C/C(=N\OC[C@@H](O)COCc4ccco4)[C@@H]3CC[C@H]2C1=O	none (no result: VACV mCherry inh, VACV Venus inh, LASV entry inh, HCMV antiviral, FMDV inh)
COc1ccc(C2C(C#N)=C(N)OC3=C2C(=O)CC(C)(C)C3)cc1OC (stereo not given)	LASV entry inh inconclusive, HCMV antiviral inconclusive
CCN(CC)c1ccc2nc3ccc(N)cc3[n+](-c3ccccc3)c2c1	LASV entry inh 8.9µM, Marburg entry inh inconclusive, FMDV inh inconclusive (no result: HCMV antiviral)
Cc1cc(C)cc(NC(=O)/C=C/c2ccc([N+](=O)[O-])s2)c1	HCMV antiviral -92
CC(=O)C1CCC2C3CC(C)C4=CC(=O)CCC4(C)C3C(=O)CC12C (stereo not given)	none
CCN1C(=O)N(CC)C(O)(c2ccccc2)C1(O)c1ccccc1 (stereo not given)	HCMV antiviral -61.9 (no result: VACV mCherry inh)
CN(C)CC(C)(C)CNC(=S)Nc1ccc(S(=O)(=O)N2CCOCC2)cc1	HCMV antiviral -76.0
COC(=O)C(Cc1c[nH]c2ccccc12)NC(=O)c1cccs1 (stereo not given)	none (no result: VACV mCherry inh, VACV Venus inh, LASV entry inh, Marburg entry inh)
[Hg+][c]1ccccc1	VACV mCherry inh 2µM, VACV Venus inh 2µM (no result: LASV entry inh, HCMV antiviral, Marburg entry inh, FMDV inh)
COc1ccc(CCNC(=O)Cc2c(C)c3c(cc(C)c4c(C)coc43)oc2=O)cc1OC	HCMV antiviral inconclusive
C(#Cc1ccccc1)C[N+]1(CC#Cc2cccc3ccccc23)CCCC1	LASV entry inh inconclusive, HCMV antiviral -100, FMDV inh inconclusive (no result: VACV mCherry inh, VACV Venus inh)
CCCNc1nc2c(c(=O)n(C)c(=O)n2C)n1CCc1ccccc1	LASV entry inh inconclusive, HCMV antiviral -65, Marburg entry inh inconclusive, FMDV inh 14µM (no result: VACV mCherry inh, VACV Venus inh)
COc1cc(/C=C/c2[nH]c(=O)[nH]c(=O)c2[N+](=O)[O-])cc([N+](=O)[O-])c1O	none (no result: VACV mCherry inh, VACV Venus inh, LASV entry inh, Marburg entry inh)
Cc1oc2c(cc(NS(=O)(=O)c3ccc(C(C)C)cc3)c3ccccc32)c1C(=O)OCc1ccccc1	none
N#Cc1ccccc1-c1ccc2ncnc(N3CCNCC3)c2c1	none (no result: LASV entry inh, HCMV antiviral, Marburg entry inh)
CCC(C)c1ccc(C(C)NC(=S)NC2CCCCC2)cc1 (stereo not given)	VACV Venus inh inconclusive, LASV entry inh inconclusive, HCMV antiviral -73.1, Marburg entry inh inconclusive, FMDV inh inconclusive
[O-]/[N+](=C/c1ccc(F)cc1)c1ccccc1	HCMV antiviral -79.9 (no result: VACV mCherry inh, VACV Venus inh)
COc1ccccc1CC(=O)Nc1ccccc1O	none (no result: VACV mCherry inh, VACV Venus inh)
COC(=O)CSc1nnc(CNC(=O)c2ccccc2F)n1-c1ccccc1	none
Cc1sc2ncn(CC(=O)N(C)c3ccc(C(C)C)cc3)c(=O)c2c1S(=O)(=O)N1CCC(C)CC1	none
CNC(=S)NNC(=O)c1ccccc1Br	LASV entry inh inconclusive, Marburg entry inh inconclusive
Nc1nnc(-c2ccc([N+](=O)[O-])o2)s1	VACV mCherry inh inconclusive, VACV Venus inh inconclusive, LASV entry inh inconclusive, Marburg entry inh inconclusive
CC(C)(C)c1ccc(C(=O)N2CCC(=O)N([C@H](COCc3ccccc3)Cc3ccccc3)CC2)cc1	none (no result: LASV entry inh, Marburg entry inh)
